Active and inactive are the calls of the source. The calls were made as follows: active = hit-call score of the fitted dose curve at least 0.9, where 1 is the maximum; inactive = score below 0.9.

Read-out in one assay: Human Leukocyte Antigen - DR isotype (HLADR), HLA-DRA (gene 3122)
Nature of the assay: BSK_CASM3C_HLADR: BioMAP Diversity Plus: CASM3C Assay for Human Leukocyte Antigen - DR isotype (HLADR) Biomarker Activity (AID 2283043).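 Also: cell-surface HLA-DR protein level quantified by ELISA.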 Conditions: primary human coronary artery smooth muscle cells; actives raise or lower the signal.
Turning to `Nc1ccn([C@@H]2O[C@H](CO)[C@@H](O)[C@@H]2O)c(=O)n1`, the result was inactive.

Regarding `CCCCCCCCCCCCCCCCOS(=O)(=O)O`, the result was inactive.

Consider `CC(C)CCCCCCOC(=O)C1CCCCC1C(=O)OCCCCCCC(C)C` (stereo not drawn), for which the result was inactive.

In the case of `O=C(O)[C@H](O)[C@@H](O)C(=O)O`, the outcome was inactive.

With `O=c1[nH]cnc2c1ncn2[C@H]1CC[C@@H](CO)O1`, the result was inactive.

Regarding `OCC(CO)(CO)CO`, the result was inactive.

Turning to `O=C(O)c1cccc(C(=O)O)c1`, the outcome was inactive.

As for `OC[C@H]1O[C@@H]2O[C@H]3[C@H](O)[C@@H](O)[C@@H](O[C@H]4[C@H](O)[C@@H](O)[C@@H](O[C@H]5[C@H](O)[C@@H](O)[C@@H](O[C@H]6[C@H](O)[C@@H](O)[C@@H](O[C@H]7[C@H](O)[C@@H](O)[C@@H](O[C@H]1[C@H](O)[C@H]2O)O[C@@H]7CO)O[C@@H]6CO)O[C@@H]5CO)O[C@@H]4CO)O[C@@H]3CO`, the outcome was inactive.

As to `CCOC(N)=O`, the result was inactive.

Read-out in a further assay: Macrophage colony-stimulating factor (MCSF), CSF1 (gene 1435)
As to the kind of experiment: BSK_CASM3C_MCSF: BioMAP Diversity Plus: CASM3C Assay for Macrophage colony-stimulating factor (MCSF) Biomarker Activity (AID 2283044).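 Also: M-CSF protein amount quantified by ELISA after 24 h exposure.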 The note with it: primary human coronary artery smooth muscle cells; actives raise or lower the signal.
With `CC(C)CC(C)O` (stereo not drawn), the outcome was inactive.

As a reminder, the AC50 is the concentration at which the activity in the assay is half-maximal. Turning to `CCN(CC)C(=S)SSC(=S)N(CC)CC`, the AC50 was 24.4 µM (active).

As for `FC(F)C(F)(F)COCC1CO1` (stereo not drawn), the result was inactive.

Regarding `OCCC(F)(F)C(F)(F)C(F)(F)C(F)(F)F`, the outcome was inactive.

With `CCCCN1C(=O)[C@@H]([C@H](O)C2CCCCC2)NC(=O)C12CCN(Cc1ccc(Oc3ccc(C(=O)O)cc3)cc1)CC2`, the result was inactive.

As to `NC(=O)N1c2ccccc2C=Cc2ccccc21`, the outcome was inactive.

`CC(C)c1nnc2ccc(-c3ocnc3-c3cc(F)ccc3F)cn12`: the outcome was inactive.

For the molecule `O=S(=O)(O)CCC(F)(F)C(F)(F)C(F)(F)C(F)(F)C(F)(F)C(F)(F)F`, the outcome was inactive.

Consider `FC(F)=C(F)C(F)(F)C(F)(F)C(F)(F)C(F)(F)C(F)(F)C(F)(F)F`, for which the outcome was inactive.

As for `Cc1ccc(S(=O)(=O)NC(=O)NN2CCCCCC2)cc1`, the outcome was inactive.

As to `CC[C@H](C)C(=O)O[C@H]1C[C@H](O)C=C2C=C[C@H](C)[C@H](CC[C@@H](O)C[C@@H](O)CC(=O)O)[C@H]21`, the result was inactive.

With `CCCCCCCCN(C)C`, the result was inactive.

Turning to `FC(F)(F)C(F)(F)C(F)(F)C(F)(F)C(F)(F)C(F)(F)I`, the result was inactive.

As to `O=S(=O)(O)c1ccc(N=Nc2c(O)ccc3cc(S(=O)(=O)O)ccc23)cc1`, the result was inactive.

As to `CCCCCCOC(=O)CC(CC(=O)OCCCCCC)(OC(=O)CCC)C(=O)OCCCCCC`, the outcome was inactive.

Turning to `c1ccc2ncccc2c1`, the result was inactive.

As to `OC[C@H]1O[C@@](CO)(O[C@H]2O[C@H](CO)[C@@H](O)[C@H](O)[C@H]2O)[C@@H](O)[C@@H]1O`, the outcome was inactive.

For the molecule `C[C@@H](Oc1ccc(CNC(=O)c2cccnc2Oc2ccc3c(c2)OCO3)c(F)c1)C(=O)O`, the result was inactive.

With `Nc1ccn([C@@H]2O[C@H](CO)[C@@H](O)[C@@H]2O)c(=O)n1`, the result was inactive.

As for `CCCCCCCCCCCCCCCCOS(=O)(=O)O`, the outcome was inactive.

For the molecule `CC(C)CCCCCCOC(=O)C1CCCCC1C(=O)OCCCCCCC(C)C` (stereo not drawn), the outcome was inactive.

Take `O=C(O)[C@H](O)[C@@H](O)C(=O)O`: the outcome was inactive.

Take `OCC(CO)(CO)CO`: the outcome was inactive.

`O=C(O)c1cccc(C(=O)O)c1`: the outcome was inactive.

On to `OC[C@H]1O[C@@H]2O[C@H]3[C@H](O)[C@@H](O)[C@@H](O[C@H]4[C@H](O)[C@@H](O)[C@@H](O[C@H]5[C@H](O)[C@@H](O)[C@@H](O[C@H]6[C@H](O)[C@@H](O)[C@@H](O[C@H]7[C@H](O)[C@@H](O)[C@@H](O[C@H]1[C@H](O)[C@H]2O)O[C@@H]7CO)O[C@@H]6CO)O[C@@H]5CO)O[C@@H]4CO)O[C@@H]3CO`, for which the outcome was inactive.

With `CCOC(N)=O`, the result was inactive.

Read-out in a further assay: Low-density lipoprotein receptor (LDLR), LDLR (gene 3949)
As to the kind of experiment: BSK_CASM3C_LDLR: BioMAP Diversity Plus: CASM3C Assay for Low-density lipoprotein receptor (LDLR) Biomarker Activity (AID 2283045).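 Also: LDLR protein level on the cell surface quantified by ELISA.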 Conditions: primary human coronary artery smooth muscle cells; actives raise or lower the signal.
`CC(C)CC(C)O` (stereo not drawn): the outcome was inactive.

With `CCN(CC)C(=S)SSC(=S)N(CC)CC`, the AC50 is 35.4 µM (active).

With `FC(F)C(F)(F)COCC1CO1` (stereo not drawn), the result was inactive.

Turning to `OCCC(F)(F)C(F)(F)C(F)(F)C(F)(F)F`, the result was inactive.

For `CCCCN1C(=O)[C@@H]([C@H](O)C2CCCCC2)NC(=O)C12CCN(Cc1ccc(Oc3ccc(C(=O)O)cc3)cc1)CC2`, the AC50 was 9.69 µM (active).

On to `NC(=O)N1c2ccccc2C=Cc2ccccc21`, for which the result was inactive.

`CC(C)c1nnc2ccc(-c3ocnc3-c3cc(F)ccc3F)cn12`: the AC50 was 0.551 µM (active).

Consider `O=S(=O)(O)CCC(F)(F)C(F)(F)C(F)(F)C(F)(F)C(F)(F)C(F)(F)F`, for which the outcome was inactive.

In the case of `FC(F)=C(F)C(F)(F)C(F)(F)C(F)(F)C(F)(F)C(F)(F)C(F)(F)F`, the outcome was inactive.

In the case of `Cc1ccc(S(=O)(=O)NC(=O)NN2CCCCCC2)cc1`, the outcome was inactive.

Take `NC(N)=O`: the result was inactive.

Consider `CC[C@H](C)C(=O)O[C@H]1C[C@H](O)C=C2C=C[C@H](C)[C@H](CC[C@@H](O)C[C@@H](O)CC(=O)O)[C@H]21`, for which the result was inactive.

Consider `CCCCCCCCN(C)C`, for which the result was inactive.

For the molecule `FC(F)(F)C(F)(F)C(F)(F)C(F)(F)C(F)(F)C(F)(F)I`, the outcome was inactive.

Take `O=S(=O)(O)c1ccc(N=Nc2c(O)ccc3cc(S(=O)(=O)O)ccc23)cc1`: the result was inactive.

Regarding `CCCCCCOC(=O)CC(CC(=O)OCCCCCC)(OC(=O)CCC)C(=O)OCCCCCC`, the result was inactive.

As to `c1ccc2ncccc2c1`, the result was inactive.

Consider `OC[C@H]1O[C@@](CO)(O[C@H]2O[C@H](CO)[C@@H](O)[C@H](O)[C@H]2O)[C@@H](O)[C@@H]1O`, for which the outcome was inactive.

Turning to `C[C@@H](Oc1ccc(CNC(=O)c2cccnc2Oc2ccc3c(c2)OCO3)c(F)c1)C(=O)O`, the result was inactive.

On to `Nc1ccn([C@@H]2O[C@H](CO)[C@@H](O)[C@@H]2O)c(=O)n1`, for which the outcome was inactive.

Consider `CCCCCCCCCCCCCCCCOS(=O)(=O)O`, for which the outcome was inactive.

Take `CC(C)CCCCCCOC(=O)C1CCCCC1C(=O)OCCCCCCC(C)C` (stereo not drawn): the outcome was inactive.

With `O=C(O)[C@H](O)[C@@H](O)C(=O)O`, the result was inactive.

With `O=c1[nH]cnc2c1ncn2[C@H]1CC[C@@H](CO)O1`, the result was inactive.

Take `OCC(CO)(CO)CO`: the result was inactive.

As for `O=C(O)c1cccc(C(=O)O)c1`, the outcome was inactive.

In the case of `OC[C@H]1O[C@@H]2O[C@H]3[C@H](O)[C@@H](O)[C@@H](O[C@H]4[C@H](O)[C@@H](O)[C@@H](O[C@H]5[C@H](O)[C@@H](O)[C@@H](O[C@H]6[C@H](O)[C@@H](O)[C@@H](O[C@H]7[C@H](O)[C@@H](O)[C@@H](O[C@H]1[C@H](O)[C@H]2O)O[C@@H]7CO)O[C@@H]6CO)O[C@@H]5CO)O[C@@H]4CO)O[C@@H]3CO`, the outcome was inactive.

With `CCOC(N)=O`, the result was inactive.

The values are drawn from PubChem BioAssay (EPA / NIEHS).
